Data on 4 compounds can be found in PubChem BioAssay.

Structures are written as SMILES. Where “and” joins values, the source holds several entries; their conditions need not be identical. Equal values may be shown once. Calls of active or inactive are those of the source.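 The calls were made as follows, unless noted: active = mean z-score across replicates of 1.96 or higher in either the MELAS or the Rieske mutant cell line; inactive = the rest.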

Experiment [1] can be described thus: P. berghei load reduction in hepatocytes – cell-based, HepG2, luciferase luminescence, HepG2 viability, primary screen (AID 624349; in the data active = parasite load remaining mostly below about 12%, no sharp cut-off; inactive = mostly above about 10%;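 also: 100% = mean of DMSO negative control wells on the same plate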). As to conditions: P. berghei liver stage in HepG2, luciferase luminescence, concentration not given here; parasite load remaining: stronger effect = lower value; viability: measured here: HepG2 viability without parasites.
Experiment [2] in a line: Wnt pathway potentiators raising nuclear beta-catenin – imaging, WNT3A-conditioned medium, mouse C2C12, NPC library, primary screen (AID 1117326; in the data active = nuclear beta-catenin stimulation mostly above about 4.2%, no sharp cut-off; inactive = mostly below about 10%). As to conditions: stronger effect = higher value.
A short description of experiment [3]: stimulators of insulin release from INS-1E, primary screen, cell-based, 5 mM glucose, NPC library (AID 1117329;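 active = compound raises insulin release from rat beta cells at 5 mM glucose, no numeric limit stated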). As to conditions: rat INS-1E insulin secretion, at 10 µM, stronger effect = higher value.
Experiment [4] is described as follows: growth inhibition of GSK3B-pretreated HCT116 cells – cell-based, CellTiter-Glo, 0.2 to 20 µM (AID 1117336;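 active = compounds lowering colon cancer cell viability after pretreatment blocking the GSK3B kinase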). The note with it: HCT116 viability after GSK3B inhibitor, at 20 µM, stronger effect = higher value. Background: ATP-based viability assays read luminescence as a measure of living cells.
A short description of experiment [5]: inhibition of endothelial tube formation, primary screen, imaging, VEGF stimulated, CD31 staining, tube area, NPC library (AID 1117340;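 active = compound that reduces growth-factor-driven endothelial tube area in a mixed cell culture, no cutoff stated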). The note with it: VEGF-stimulated ADSC/ECFC co-culture, at 10 µM, stronger effect = higher value.
Experiment [6] can be described thus: GLP1 release stimulators, primary, NCI-H716, NPC library (AID 1117341;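 active = compound raises GLP1 secretion from the human gut endocrine cells, with no numeric limit stated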). As to conditions: NCI-H716 cells, at 10 µM, stronger effect = higher value.
Experiment [7] can be described thus: HCT116 colon cancer cell growth inhibition, primary screen, CellTiter-Glo luminescence, NPC library (AID 1117342;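 active = compounds that lower survival of HCT116 colon cancer cells in the luminescence readout, no numeric limit stated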). As to conditions: at 20 µM (top of the series).
Experiment [8] is described as follows: reduced SW480 viability measured with CellTiter-Glo, NPC library, primary (AID 1117343;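 active = compounds that lower viability of the colon cancer cells in the luminescence readout, with no numeric limit stated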). The note with it: CellTiter-Glo luminescence; at 20 µM (top of the series).
A short description of experiment [9]: NPC library primary testing for decreased DLD-1 cell viability via CellTiter-Glo (AID 1117346;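 active = compounds that lower survival of DLD-1 colon cancer cells in the luminescence readout, no cutoff given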). The note with it: DLD-1 viability, CellTiter-Glo luminescence; at 20 µM (top of the series).
In experiment [10] the target is 6-phosphogluconate dehydrogenase, decarboxylating (Homo sapiens) (UniProt P52209). Kind of experiment: inhibition of human phosphogluconate dehydrogenase – biochemical, recombinant enzyme, NADPH absorbance, primary screen (AID 1159550;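 active = at least 20% inhibition of 6-phosphogluconate dehydrogenase activity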). The note with it: recombinant 6PGD, NADPH absorbance 341 nm; at 10 µM; stronger effect = higher value.
Chain of 6-phosphogluconate dehydrogenase, decarboxylating (Homo sapiens) (P52209 whole entry, looked up): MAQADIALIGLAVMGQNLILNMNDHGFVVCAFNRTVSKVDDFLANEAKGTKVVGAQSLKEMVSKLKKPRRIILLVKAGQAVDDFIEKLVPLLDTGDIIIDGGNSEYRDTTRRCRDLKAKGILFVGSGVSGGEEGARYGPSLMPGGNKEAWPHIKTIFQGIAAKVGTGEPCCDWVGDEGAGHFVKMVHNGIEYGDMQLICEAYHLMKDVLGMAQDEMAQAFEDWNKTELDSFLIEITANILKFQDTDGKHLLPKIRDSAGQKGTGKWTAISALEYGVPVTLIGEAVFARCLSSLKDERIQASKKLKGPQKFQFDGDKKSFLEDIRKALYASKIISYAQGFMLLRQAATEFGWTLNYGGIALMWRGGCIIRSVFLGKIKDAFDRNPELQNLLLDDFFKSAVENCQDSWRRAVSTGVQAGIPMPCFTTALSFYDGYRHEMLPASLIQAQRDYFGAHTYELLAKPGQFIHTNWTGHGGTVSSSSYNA
Experiment [11] can be described thus: EMT-state selective cytotoxicity in co-culture – imaging, PC-3E GFP, TEM4-18 mCherry, primary screen (AID 1345086;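 active = compounds killing one labelled cell type while sparing the other, by normalised counts and ratio limits, not self-fluorescent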;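 as to all read-outs here: cells exposed to compound for 72 h before imaging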;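 as to red/green cell ratio (normalised): normalised mesenchymal count divided by normalised epithelial count so high means epithelial killing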). The note with it: PC-3E GFP / TEM4-18 mCherry co-culture, imaging cell counts, at 1 µM; for red/green cell ratio (normalised): actives lie on both sides, counts scaled to control wells, 1 = unselective.
The nature of experiment [12]: MELAS cybrid and Rieske KO viability enhancers – cell-based, MELAS cybrids, Rieske KO mouse fibroblasts, CellTiter-Glo, primary screen (AID 1508586).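 Also: z relative to plate mean and SD of compound and empty wells.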 As to conditions: low glucose.
In experiment [13] the target is NAD(+) hydrolase SARM1 (Homo sapiens) (UniProt Q6SZW1). As to the kind of experiment: blocking NAD cleavage by SARM1 SAM-TIR – cell lysate, NAD-Glo luminescence (AID 1508614;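 active = compound whose remaining NAD level is above about 45 nM, limit read from the data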;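 also: higher remaining NAD means stronger inhibition of SARM1 NADase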). As to conditions: SAM-TIR HEK293T lysate NADase, at 1 µM, stronger effect = higher value.
Chain of NAD(+) hydrolase SARM1 (Homo sapiens) (Q6SZW1 whole entry, looked up, the tested form may be a part): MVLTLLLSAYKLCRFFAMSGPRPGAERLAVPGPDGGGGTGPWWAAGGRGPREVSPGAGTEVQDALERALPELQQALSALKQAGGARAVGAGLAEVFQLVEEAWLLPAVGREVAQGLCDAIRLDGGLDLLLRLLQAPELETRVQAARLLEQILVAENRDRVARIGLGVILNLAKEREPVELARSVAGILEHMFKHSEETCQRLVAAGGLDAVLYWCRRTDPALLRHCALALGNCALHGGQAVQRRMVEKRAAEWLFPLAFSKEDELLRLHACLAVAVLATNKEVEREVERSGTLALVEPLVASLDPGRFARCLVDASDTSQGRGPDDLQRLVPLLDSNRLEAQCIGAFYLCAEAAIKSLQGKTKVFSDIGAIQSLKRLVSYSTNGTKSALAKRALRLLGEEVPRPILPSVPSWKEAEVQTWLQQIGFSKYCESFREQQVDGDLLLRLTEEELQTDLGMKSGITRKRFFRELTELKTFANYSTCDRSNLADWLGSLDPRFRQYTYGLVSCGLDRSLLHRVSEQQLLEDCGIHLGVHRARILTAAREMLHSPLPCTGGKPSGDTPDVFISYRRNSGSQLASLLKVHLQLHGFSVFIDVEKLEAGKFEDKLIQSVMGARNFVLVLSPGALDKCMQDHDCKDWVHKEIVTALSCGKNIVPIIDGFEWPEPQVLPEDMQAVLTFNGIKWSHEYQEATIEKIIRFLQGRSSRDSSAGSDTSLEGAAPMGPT
Experiment [14] deals with Mitogen-activated protein kinase 7 (Homo sapiens) (UniProt Q13164). As to the kind of experiment: Gal4-ERK5 driven luciferase induction – cell-based, HTS, primary screen (AID 1508626;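 active = luciferase signal above three times the same-plate solvent-only control wells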;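 also: luciferase driven by Gal4-ERK5 fusion binding five Gal4 sites before minimal TATA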). The note with it: HeLa Gal4-ERK5 transactivation, 18 h, at 5 µM, stronger effect = higher value.
Chain of Mitogen-activated protein kinase 7 (Homo sapiens) (Q13164 whole entry, looked up, the tested form may be a part): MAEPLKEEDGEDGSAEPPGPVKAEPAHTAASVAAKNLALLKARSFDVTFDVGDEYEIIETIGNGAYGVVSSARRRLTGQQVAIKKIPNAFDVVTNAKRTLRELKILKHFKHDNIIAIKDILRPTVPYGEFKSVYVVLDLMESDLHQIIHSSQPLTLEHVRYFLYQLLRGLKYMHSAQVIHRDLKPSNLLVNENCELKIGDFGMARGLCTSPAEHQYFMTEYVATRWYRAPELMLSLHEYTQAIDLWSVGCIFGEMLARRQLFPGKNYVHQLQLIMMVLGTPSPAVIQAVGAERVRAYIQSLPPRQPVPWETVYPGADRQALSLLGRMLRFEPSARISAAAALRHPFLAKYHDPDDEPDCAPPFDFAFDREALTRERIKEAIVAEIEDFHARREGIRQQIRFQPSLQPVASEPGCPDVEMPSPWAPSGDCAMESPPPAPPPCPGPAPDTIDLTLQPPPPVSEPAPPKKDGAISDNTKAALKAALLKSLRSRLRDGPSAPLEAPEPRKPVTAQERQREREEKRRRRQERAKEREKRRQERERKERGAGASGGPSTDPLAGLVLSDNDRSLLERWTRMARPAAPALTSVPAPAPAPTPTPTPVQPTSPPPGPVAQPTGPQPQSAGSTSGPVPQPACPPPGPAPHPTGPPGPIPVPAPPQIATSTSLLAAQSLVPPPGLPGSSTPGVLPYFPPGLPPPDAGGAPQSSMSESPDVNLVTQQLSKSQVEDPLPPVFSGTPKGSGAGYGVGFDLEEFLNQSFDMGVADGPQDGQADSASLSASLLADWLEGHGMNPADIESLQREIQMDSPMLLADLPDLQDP
Experiment [15] can be described thus: signal quenchers or enhancers, Cy5 substrate/SSB – biochemical, NIH Clinical Collection, E. coli SSB, artefact control for HCV NS3 helicase inhibitor project (AID 743268; call rule not given here). As to conditions: Cy5-oligo bound E. coli SSB, fluorescence interference.
Experiment [16] relates to Hepatitis C virus NS3 helicase. Kind of experiment: blockers of NS3h binding to DNA – biochemical, fluorescence polarization, NIH Clinical Collection, primary screen (AID 743270; call rule not given here). As to conditions: NS3 helicase binding to Cy5-dT15 DNA, stronger effect = higher value, concentration not given here. For orientation: Polarisation of emitted light reports the rotation of a fluorescent probe.

In experiment [17] the target is Single-stranded DNA-binding protein (Escherichia coli (strain K12)) (UniProt P0AGE0). Kind of experiment: SSB-ssDNA binding inhibitors – biochemical, fluorescence polarization, NIH Clinical Collection, counter-screen for HCV NS3 helicase inhibitor project (AID 743271; in the data active = inhibition above about 28%). The note with it: E. coli SSB-DNA binding, stronger effect = higher value, concentration not given here.
A short description of experiment [18]: compounds distorting NS3 helicase fluorescence signal – biochemical, NIH Clinical Collection, artefact control for HCV NS3 helicase inhibitor project (AID 743272; call rule not given here;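 also: HCV NS3 helicase with a Cy5 labelled single stranded DNA probe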). As to conditions: fluorescence interference counterscreen, HCV NS3 helicase assay; stronger effect = lower value. For orientation: Counterscreens check selectivity or assay interference.
The test system of experiment [19] is F380Y. Kind of experiment: BK channel mutant inhibitors and activators – cell-based, U2OS BacMam, thallium flux, beta subunits, selectivity assay, profiling panel (AID 1259406;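 active = thallium flux through the channel raised or lowered by more than 3 SD from vehicle-only wells, actives on both sides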;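 also: initial slope of Thallos dye fluorescence rise after thallium is added; log ratio against the mean of 0.3% DMSO vehicle wells on the same plate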). As to conditions: U2OS BacMam BK variants, at 30 µM.
The mark [20] stands for this setting: measured here: epithelial PC-3E GFP cell survival.
[21] abbreviates: measured here: mesenchymal TEM4-18 mCherry cell survival.
Where [22] appears, read: MELAS cybrid survival, CellTiter-Glo 48 h, stronger effect = higher value.
The mark [23] stands for this setting: Rieske KO mouse fibroblast survival, CellTiter-Glo 72 h.

As usually defined, the viability is a read-out of living cells in per cent, often relative to untreated cells. In general, inhibition refers to the change of the read-out against control, counted positive when it falls.

`CCOC(=O)C1=C(COCCN)NC(C)=C(C(=O)OC)C1c1ccccc1Cl` (centres undefined): the parasite load remaining in [1] was 22.9% (inactive) and 39.3% (inactive) and 49.9% (inactive). The viability in experiment [1] is 107% and 67.5% and 111%. Also, the nuclear beta-catenin stimulation is 87.9% (active) in experiment [2] (at 10 µM) and 10% in [2] (stimulation, at 2 µM). The insulin secretion stimulation in experiment [3] was 11.6% (inactive). Besides, the viability decrease in [4] was 99.2% (active). For the same compound, the tube area decrease in experiment [5] is 87.8% (active). Besides, the GLP1 secretion stimulation in experiment [6] was 0.5% (inactive). For the same compound, the inhibition of viability in [7] is 99.3% (active). The viability decrease (inhibition) in experiment [8] is 102% (active); in experiment [9], 92% (active). Also, the inhibition in experiment [10] was 3.33% (inactive). Besides, the red/green cell ratio (normalised) in [11] was 0.9 (inactive). In addition, the figures for the normalised cell number in experiment [11] (setting [20]) and in [11] (setting [21]) were 1.26 and 1.13, respectively. The z-score in experiment [12] (setting [22]) was -0.269 (inactive) and 0.142 (inactive) and -0.356 (inactive); in [12] (setting [23]), 0.139 and -0.0453 and -0.413. The remaining NAD in [13] was 10 nM (inactive). Moreover, the luciferase signal in experiment [14] was 104 AU (inactive).

On to `O=C(c1ccccc1)c1ccc2n1CCC2C(=O)O` (centres undefined), for which the fluorescence ratio in [15] is 1.01 (inactive); in experiment [18], 0.99 (inactive). The inhibition in experiment [16] is -2.77% (inactive); in experiment [17] it was -7.8% (inactive); in [10] it was 6.58% (inactive). Moreover, the nuclear beta-catenin stimulation in [2] (at 10 µM) was -0.4% (inactive); in [2] (stimulation, at 2 µM), -0.5%. In addition, the insulin secretion stimulation in experiment [3] is 0.8% (inactive). Further, the viability decrease in [4] was 3.4% (inactive). For the same compound, in [5], the tube area decrease was 15.4% (inactive). For the same compound, the GLP1 secretion stimulation in experiment [6] was -3.6% (inactive). Also, the inhibition of viability in experiment [7] was -1.1% (inactive). In addition, the values for the viability decrease (inhibition) in experiment [8] and in experiment [9] were 1.1% (inactive) and 11.4% (inactive), respectively. Besides, the red/green cell ratio (normalised) in experiment [11] is 1.03 (inactive). The normalised cell number stood at 1.2 in experiment [11] (setting [20]) and 1.24 in experiment [11] (setting [21]). Also, the z-score in experiment [12] (setting [22]) was 0.234 (inactive) and -0.244 (inactive) and -0.284 (inactive); in [12] (setting [23]) it was -0.239 and 0.894 and -0.237. The remaining NAD in experiment [13] was 10 nM (inactive). In addition, the luciferase signal in experiment [14] is 36 AU (inactive).

On to `CN1CCN(CCCN2c3ccccc3Sc3ccc(C(F)(F)F)cc32)CC1`, for which the figures for the fluorescence ratio in experiment [15] and in experiment [18] were 0.87 (inactive) and 0.85 (inactive), respectively. Further, the inhibition in [16] was -1.19% (inactive); in experiment [17] it was 1.44% (inactive); in experiment [10], 8.36% (inactive). Moreover, the nuclear beta-catenin stimulation was 32.2% (inactive) in experiment [2] (at 10 µM) and 0.2% in experiment [2] (stimulation, at 2 µM). Besides, in experiment [3], the insulin secretion stimulation is 6.1% (inactive). Moreover, the viability decrease in [4] was 110% (active). Moreover, the tube area decrease in experiment [5] was 106% (active). Further, the GLP1 secretion stimulation in experiment [6] is 28.8% (active). Besides, the inhibition of viability in experiment [7] is 112% (active). Further, the viability decrease (inhibition) in experiment [8] is 132% (active); in [9], 99.8% (active). Besides, the red/green cell ratio (normalised) in [11] was 0.91 (inactive). For the same compound, the results for the normalised cell number in experiment [11] (setting [20]) and in experiment [11] (setting [21]) were 1 and 0.91, respectively. Besides, the z-score in [12] (setting [22]) was -0.198 (inactive) and -1.6 (inactive) and 0.134 (inactive); in experiment [12] (setting [23]) it was -0.246 and 0.0911 and -0.232. Moreover, in experiment [13], the remaining NAD was 10 nM (inactive). Moreover, the luciferase signal in experiment [14] is 52 AU (inactive). In addition, the log fold change Tl+ flux in [19] is 0.0849 (inactive).

`CCCN1C[C@H](CSC)C[C@@H]2c3cccc4[nH]cc(c34)C[C@H]21`: the fluorescence ratio in experiment [15] was 1.02 (inactive); in experiment [18], 1 (inactive). Further, the values for the inhibition in [16], in [17] and in experiment [10] were 1.53% (inactive), 10.6% (inactive) and 0.728% (inactive), respectively. Besides, the nuclear beta-catenin stimulation in experiment [2] (at 10 µM) was 0.2% (inactive); in [2] (stimulation, at 2 µM) it was -1.1%. In addition, the insulin secretion stimulation in experiment [3] was 3.5% (inactive). Besides, in experiment [4], the viability decrease was 20.2% (inactive). In addition, the tube area decrease in experiment [5] was -5.3% (inactive). In addition, the GLP1 secretion stimulation in [6] was 5.1% (inactive). Moreover, the inhibition of viability in experiment [7] was 45.7% (inactive). The viability decrease (inhibition) is -2.1% (inactive) in experiment [8] and 7.8% (inactive) in experiment [9]. Besides, the red/green cell ratio (normalised) in experiment [11] is 1.38 (inactive). Further, the normalised cell number in [11] (setting [20]) stood at 0.91; in experiment [11] (setting [21]), 1.25. The z-score in experiment [12] (setting [22]) was 0.448 (inactive) and 0.276 (inactive); in experiment [12] (setting [23]), -0.203 and -0.419. Further, in experiment [13], the remaining NAD is 10 nM (inactive). Further, the luciferase signal in experiment [14] is 40 AU (inactive). Besides, in [19], the log fold change Tl+ flux is -0.0179 (inactive).
